In the supplement of paper PMC6555819:

Experiments:
Assay in all cases: PBM binding z-score (relative to random genomic background probes); higher = stronger binding; sequences stand for … in GC…GCGATTGACAGCGTAGAATGAAGG
[1] = tested on: FXR:RXRa (NR concentration 270 nM, RXRa partner concentration 90 nM)
How it was run: (§1)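 Binding z-scores were set against random background probes. The data came from custom Agilent 4×180K protein-binding microarrays carrying double-stranded probes with 34-nt variable regions, incubated 1 h with ligand-free nuclear receptor dimers. Partner-specific antibodies detected binding, and scanned fluorescence was regression-normalized.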

[2] = tested on: LXRa:RXRa (NR concentration 270 nM, RXRa partner concentration 90 nM)
How it was run: as §1

[3] = tested on: LXRa homodimer (NR concentration 270 nM)
How it was run: as §1

[4] = tested on: LXRb:RXRa (NR concentration 270 nM, RXRa partner concentration 90 nM)
How it was run: as §1

[5] = tested on: LXRb homodimer (NR concentration 270 nM)
How it was run: as §1

[6] = tested on: PPARa:RXRa (NR concentration 270 nM, RXRa partner concentration 90 nM)
How it was run: as §1

[7] = tested on: PPARg:RXRa (NR concentration 180 nM, RXRa partner concentration 90 nM)
How it was run: as §1

[8] = tested on: PPARg:RXRa 270nM:90nM, anti-RXR (NR concentration 270 nM, RXRa partner concentration 90 nM)
How it was run: as §1

[9] = tested on: PPARg:RXRa 30nM:10nM, anti-RXR (NR concentration 30 nM, RXRa partner concentration 10 nM)
How it was run: as §1

[10] = tested on: PPARg:RXRa 90nM:30nM, anti-RXR (NR concentration 90 nM, RXRa partner concentration 30 nM)
How it was run: as §1

Sequence | PBM binding z-score [1] | PBM binding z-score [2] | PBM binding z-score [3] | PBM binding z-score [4] | PBM binding z-score [5] | PBM binding z-score [6] | PBM binding z-score [7] | PBM binding z-score [8] | PBM binding z-score [9] | PBM binding z-score [10]
AGAATGAGGTGAAGATCAGGGAAACAGAATACAT | 0.903 | 0.457 | -0.113 | 0.85 | -0.114 | 2.91 | 2.33 | 2.21 | 0.859 | 1.5
TAATATAGGTAAATGCTAGGTGAAAGTCCGATCT | 0.659 | 0.683 | 0.391 | 0.477 | 0.54 | 2.09 | 2.64 | 2.55 | 1.74 | 1.99
TCTGCCAGGTCAACGATGGTCAGCTAATCTGCTA | 4.25 | 3.33 | 0.136 | 2.23 | 0.15 | 3.46 | 2.13 | 2.8 | 1.53 | 2.04
CGAACTAGGTCAAAACAGGACAGTGAAGGATGAT | 3.26 | 3.07 | 0.154 | 1.86 | 0.313 | 4.54 | 6.73 | 5.86 | 3.32 | 5.36
ATCGAAAGGTCGACGAGGTGAGTTTACACCGTTT | 4.66 | 3.45 | 0.17 | 2.95 | 0.407 | 4.71 | 2.73 | 3.1 | 0.726 | 2.05
GCAGACAGGTGAAACGGAGGTAACTCAGGGTGGC | -0.223 | 0.247 | -0.497 | -0.0336 | -0.922 | 0.977 | 0.646 | 0.393 | -0.282 | 0.0488
ATTGAAAGGTCGAAGGTGAGTATACCCACCCGAA | 4.77 | 3.47 | 0.632 | 2.97 | 0.961 | 4.74 | 5.11 | 5.53 | 2.82 | 5.09
CAAACTAGGTCAAGAGGTCCAAGTCCGCTTCCCG | 3.7 | 2.26 | 0.265 | 1.6 | 0.102 | 4.52 | 7.57 | 6.68 | 4.65 | 6.56
TATCGGAGGACACGAAAGGTCAGAGCTCGACATC | 3.35 | 4.54 | 4.27 | 3.43 | 0.855 | 3.93 | 2.18 | 2.81 | 1.03 | 2.13
TCATATAGGTAAAAGGTGTAAGTCGGTGTGGTAA | 1.13 | 1.12 | -0.0427 | 1.14 | 0.187 | 3.18 | 5.19 | 6.1 | 5.92 | 7.17
AAACCAAGGTGATCGTGAGGTCGTTGATACTAAC | 1.87 | 1.29 | 0.284 | 1.13 | -0.456 | 1.54 | 0.386 | 0.544 | -0.322 | 0.389
ATCGAAAGGTCGAAGGTGAGTATACCCACCCGAA | 4.3 | 3.8 | 0.189 | 2.86 | 0.5 | 4.67 | 4.53 | 5.13 | 2.14 | 4.33
CAAACTCGGTCACCGGAAGGTCAAAGTCCGCATG | 4.53 | 5.04 | 4.93 | 3.86 | 1.28 | 4.39 | 3.62 | 4.26 | 1.23 | 3.26
CCTACTGGGCCAAAAAGGTCAGTGATGCCGATAA | 1.31 | 1.9 | 0.693 | 2.27 | -0.789 | 3.36 | 2.04 | 2.9 | 0.549 | 1.83
AGAATGAGGTTATTAAGATGAGGGAATTGCGGTC | 1.61 | 1.5 | 0.433 | 1.3 | 0.12 | 2.54 | 1.22 | 1.46 | 0.735 | 1.12
CGAGACAGGTGAGAAGGTAACTCAGCCTCGATTA | -0.0468 | -0.124 | -0.337 | -0.343 | -0.761 | 0.591 | 0.452 | 0.452 | -0.196 | 0.138
TCTGCTAGGTCAACGATGGTCAACTAATCTGCTA | 3.62 | 3.21 | 0.113 | 2.15 | 0.0398 | 3.3 | 2.54 | 3.18 | 1.79 | 2.6
CGTCCAGGGTCATAGGAGGTCAGTGAAGACAGAT | 7.36 | 7.25 | 2.83 | 6.26 | 0.185 | 5.85 | 5.65 | 5.78 | 2.38 | 4.63
TCAGACAGGTGTAGGTAACTCAGGTACGCAGTCG | 0.401 | 1.02 | 0.205 | 0.34 | -0.0818 | 0.643 | 0.472 | 1.78 | 3.54 | 2.76
TCATATAGGTATAAGGTGAAAGTCGGTGTGGTAA | 1.55 | 1.21 | 0.319 | 1.37 | 0.352 | 3.14 | 3.92 | 5.38 | 5.06 | 5.68
CCGAGTAGGTTATGGGCCATTCAGGCAACGGTGA | -0.39 | 0.176 | -0.0661 | -0.0151 | -0.497 | 1.58 | 2.14 | 3.47 | 1.22 | 3.06
ACATACGGGTCAACGAGGTTATAGCACGCGTATA | 5.59 | 4.74 | 0.827 | 3.97 | 0.73 | 5.39 | 5.65 | 4.94 | 1.99 | 3.86
